Experimental data as given in PubChem BioAssay AID690 (Sanford-Burnham Center for Chemical Genomics, 2007).
In all, about 96,000 compounds went through this assay and about 80 (0.08%) were called active. These entries were drawn from the full list. Measured potencies and affinities stand elsewhere. Unmarked numbers belong to inactive results. How the calls were made is not given here.

Target: Alkaline phosphatase, placental type (Homo sapiens) (UniProt P05187)
Assay: inhibition of human placental alkaline phosphatase – biochemical, luminescence, HTS (AID 690)
Conditions: purified PLAP, luminescent substrate; at 20 µM; active compounds read high

Chain of Alkaline phosphatase, placental type (Homo sapiens) (P05187 whole entry, looked up): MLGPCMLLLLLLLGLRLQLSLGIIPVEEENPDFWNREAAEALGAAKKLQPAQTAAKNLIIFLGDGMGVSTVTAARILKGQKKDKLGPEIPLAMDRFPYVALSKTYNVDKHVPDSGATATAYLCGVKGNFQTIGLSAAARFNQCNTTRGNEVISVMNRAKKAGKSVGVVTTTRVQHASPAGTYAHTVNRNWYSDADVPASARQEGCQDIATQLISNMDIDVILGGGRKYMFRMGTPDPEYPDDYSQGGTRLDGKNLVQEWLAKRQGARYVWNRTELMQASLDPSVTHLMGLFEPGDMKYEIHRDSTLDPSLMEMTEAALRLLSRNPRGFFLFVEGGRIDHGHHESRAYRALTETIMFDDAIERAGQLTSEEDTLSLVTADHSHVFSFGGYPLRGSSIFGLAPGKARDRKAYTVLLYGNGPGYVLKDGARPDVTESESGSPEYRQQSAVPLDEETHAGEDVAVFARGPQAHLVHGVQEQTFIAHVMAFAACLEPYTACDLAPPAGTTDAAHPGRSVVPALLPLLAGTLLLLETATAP

Compound | inhibition
Cc1ccc(NC(=S)NC(NC(=O)Cc2cccc3ccccc23)C(Cl)(Cl)Cl)cc1 (stereo unspecified) | 36.5%
Cc1ccc(C)c(NC(=S)NC(NC(=O)N(C)C)C(Cl)(Cl)Cl)c1 (stereo unspecified) | -58%
Cc1nc(N2CCN(S(=O)(=O)c3ccccc3)CC2)c2c3c(sc2n1)CC(C)CC3 (stereo unspecified) | -34.1%
O=C1c2ccc3c4c(ccc(c24)C(=O)N1Cc1cccnc1)C(=O)N(Cc1cccnc1)C3=O | 4.9%
CC(O)CNc1nc2c(c(=O)n(C)c(=O)n2C)n1C/C=C/c1ccccc1 (stereo unspecified) | -20.9%
CCCN1/C(=C2/SC(=S)N(CC)C2=O)C=Cc2ccccc21 | 11.9%
CCN1C(=O)/C(=C2\C=Cc3ccccc3N2CC)SC1=S | 23.5%
CCn1ncc(Br)c1C(=O)N(C)C12CC3CC(CC(C3)C1)C2 | -9.1%
CN(CCNC(=O)c1cccc(N2CCCC2=O)c1)Cc1ccccc1 | -40.3%
O=C1Nc2ccccc2/C1=N\N=C\C1=C(N2CCOCC2)C(=C\c2ccccc2)/CC1 | -12.2%
O=P(C1=C(N2CCOCC2)/C(=C\c2ccccc2)CC1)(N1CCOCC1)N1CCOCC1 | -69.4%
O=C(O)c1c(Cl)c(Cl)c(Cl)c(Cl)c1C(=O)N1CCCC1 | -10.8%
CCOCC(O)CSCc1ccc(Cl)cc1 (stereo unspecified) | -5%
COc1ccc(CNC(=O)c2ccc(-c3ccccc3)cc2)cc1 | 6.9%
Fc1cccc(Cl)c1CSc1nnnn1-c1ccc2c(c1)OCO2 | 22.7%
Fc1ccccc1CSc1nnnn1-c1ccc2c(c1)OCO2 | 13.8%
CCOC(=O)CC(=O)CSc1nc2c(cc1C#N)CCC2 | 0%
CC(C)NS(=O)(=O)c1ccc(OCC(=O)NCc2ccccc2)cc1 | -1.7%
O=C1C2C3C=CC(C3)C2C(=O)N1c1cccc(N2C(=O)C3C4C=CC(C4)C3C2=O)n1 (stereo unspecified) | -1.8%
O=C1C2CC=CCC2C(=O)N1c1n[nH]c(CCc2ccccc2)n1 (stereo unspecified) | -20.2%
O=C1C2C3C=CC(C3)C2C(=O)N1Cc1cccnc1 (stereo unspecified) | 0.6%
O=C1C2C3C=CC(C3)C2C(=O)N1c1cccnc1 (stereo unspecified) | 15.9%
O=C1C2CC=CCC2C(=O)N1c1n[nH]c(Cc2ccccc2)n1 (stereo unspecified) | 62.3%
O=C1C2C3C=CC(C3)C2C(=O)N1c1n[nH]c(CCc2ccccc2)n1 (stereo unspecified) | 30%

Compound | inhibition
Cc1ccc(SCCNC(=O)C(CO)(CO)CO)cc1 | 11.9%
COc1ccc(CN(Cc2cc3ccc(C)cc3[nH]c2=O)Cc2nnnn2C2CCCC2)cc1 | -54.8%
Cc1ccc(-c2cc(C(=O)N/N=C\c3cnn(C)c3C)c3ccccc3n2)cc1C | -102%
C=CCn1c(SCC(=O)Nc2ccccc2OC)nnc1-c1ccco1 | 8%
O=C(C1CC1)N1CCN=C1SCc1cccc(C(F)(F)F)c1 | 3%
CCOCCCNC(=O)C1CCCN1S(=O)(=O)c1ccc(Cl)cc1 (stereo unspecified) | 8.4%
C#CC(CC)(CC)NC(=O)c1c(C)noc1C | 4.5%
O=C(Cc1cccs1)NCc1ccc(F)cc1 | -6%
CN1CCN(c2nc3c(c(=O)n(C)c(=O)n3C)n2CC(=O)C23CC4CC(CC(C4)C2)C3)CC1 | -54.5%
O=C1/C(=C/c2cccs2)SC(=S)N1c1ccccc1 | 12.2%
CCN(CC)c1ccc(N2C(=O)/C(=C/c3cccs3)SC2=S)cc1 | 3.4%
CC(C)N(CCNS(=O)(=O)c1ccc(Cl)cc1)C(C)C | 9.6%
O=C(Nc1ccccc1C(F)(F)F)c1ccc(CN2CCC(Cc3ccccc3)CC2)cc1 | -22.3%
Cc1ccc(-c2cc(C(=O)N/N=C/c3c(C)nn(-c4ccccc4)c3C)[nH]n2)cc1 | -2.5%
Cc1nn(-c2ccccc2)c(C)c1/C=N/NC(=O)c1cc(C(C)(C)C)[nH]n1 | -32%
O=c1[nH]c(CSc2nnc(-c3ccncc3)n2Cc2ccco2)nc2ccccc12 | -3.5%
N=c1oc2ccc3ccccc3c2cc1-c1nnc2n1CCCCC2 | -35.4%
O=[N+]([O-])c1ccc(C2CCCC/C2=N/OCc2ccc(F)cc2)c([N+](=O)[O-])c1 (stereo unspecified) | 25.8%
CC1CCC/C(=N/Nc2ccc([N+](=O)[O-])cc2[N+](=O)[O-])C1 (stereo unspecified) | 21.1%
CCN(CC)CCCNC(=O)N[C@@H](Cc1ccccc1)C(=O)O | -2.1%
CC(=O)c1c(C(C)=O)c(C)n(-c2ccc(O)cc2)c1C | -4.3%
O=C(NCc1cccnc1)NC1(C(F)(F)F)Oc2ccccc2O1 | 12.3%
CC(NC(=O)NCc1cccnc1)(C(F)(F)F)C(F)(F)F | -6.1%
COCC(C)NC(=O)NC1(C(F)(F)F)Oc2ccc(Cl)cc2O1 (stereo unspecified) | 34.9%

Compound | inhibition
CCCCNC(=O)NC1(C(F)(F)F)Oc2ccccc2O1 | -12%
Cc1nccn1S(=O)(=O)c1ccc(Br)cc1Br | -1.1%
OC(CC1CC12c1ccccc1-c1ncccc12)(c1ccccc1)c1ccccc1 (stereo unspecified) | -45%
CCCCn1cc(C(=O)c2cc(Br)ccc2O)cc(C#N)c1=O | -1.5%
CCCC1CCc2c(c3ccccc3[nH]c2=O)O1 (stereo unspecified) | -5%
CC1CCc2c(c3ccccc3[nH]c2=O)O1 (stereo unspecified) | 9%
Fc1ccc(CSc2nnc(-c3cnccn3)n2Cc2ccco2)cc1 | 7.7%
CCCCOC(=O)C(C)Nc1n[nH]c(=O)[nH]c1=O (stereo unspecified) | 3.9%
CCCCOC(=O)CNc1n[nH]c(=S)[nH]c1=O | -1.8%
CCN1CCN(Cc2nc3c(c(=O)n(C)c(=O)n3C)n2Cc2cccc3ccccc23)CC1 | -34.1%
Cc1ccccc1CN(c1ccc(C(=O)N2CCc3ccccc3C2)cc1)S(C)(=O)=O | -40.7%
O=C(c1cccs1)c1coc2ccc(O)c(CN3CCOCC3)c12 | -1%
Cc1ccc(OCn2c(=O)sc3ccccc32)cc1 | -9%
O=c1sc2ccccc2n1CCOc1ccccc1 | 33.9%
CCOc1ccc(NC(N)=O)cc1OCC | 13.6%
O=P(O)(O)c1ccccc1OCCOCCOc1ccccc1P(=O)(O)O | 17.4%
O=P(O)(O)c1ccccc1OCCCCCOc1ccccc1P(=O)(O)O | 21.2%
CSC1=C(C#N)C(c2ccccc2C)C(C#N)=C(N)N1 (stereo unspecified) | 17.9%
O=C(NC(Cc1ccc(F)cc1)C(=O)O)c1ccccc1 (stereo unspecified) | -2.2%
Cc1cc(C)n2nc(SCc3nnc(SCc4ccccc4)s3)nc2n1 | -20.5%
COC(=O)c1cc(NC(=O)C2COc3ccccc3O2)ccc1Cl (stereo unspecified) | 28.8%
Cc1c(NC(=O)C(C)OC(=O)CNC(=O)c2ccccc2)c(=O)n(-c2ccccc2)n1C (stereo unspecified) | 5.2%
O=C(CSc1n[nH]c(-c2ccncc2)n1)c1ccccc1 | 7.6%
O=C(CSc1n[nH]c(-c2ccccc2)n1)c1ccccc1 | -11.7%

Compound | inhibition
Cc1ccc(C(=O)CSc2nc3ccccc3c(=O)[nH]2)cc1 | -27.5%
CC(C)(C)c1ccc(C(=O)CSc2nc3ccccc3c(=O)[nH]2)cc1 | -9.7%
COc1ccc(Cn2c(CCC(=O)Nc3ccc(CC#N)cc3)nc3cccnc32)cc1 | 11.1%
O=C(C[n+]1ccc(C(=O)N/N=C/c2ccc(O)cc2)cc1)c1ccccc1 | 23.2%
O=C(C[n+]1ccc(C(=O)N/N=C/c2ccc(OCc3ccccc3)cc2)cc1)c1ccccc1 | 41.8%
CC(=O)NC1C(=O)N=C(SCC(=O)NC(C)c2ccccc2)NC1=O (stereo unspecified) | -18.8%
C=CCNS(=O)(=O)CC12CCC(CC1=O)C2(C)C (stereo unspecified) | 4.8%
CCOC(=O)Cc1csc(NC(=O)NC2(C(F)(F)F)Oc3ccc(Cl)cc3O2)n1 (stereo unspecified) | 30.3%
O=C(NC1(C(F)(F)F)Oc2ccccc2O1)N1CCCC1 | -7.5%
O=C(Nc1cc(N2CCOCC2)ncn1)c1ccccc1 | 1.3%
O=C(Nc1cc(N2CCOCC2)ncn1)Nc1cccc2ccccc12 | 14.5%
CC(=O)OC(C)(C)C#CCN1CCCC1 | 24.5%
CC(=O)N1CCN(C(=S)c2ccc([N+](=O)[O-])cc2)CC1 | 12.8%
Cc1[nH]c2ccccc2c1C(=O)/C=C/c1ccccc1 | 10.6%
Cc1[nH]c2ccccc2c1/C=N/n1cnnc1 | 7.5%
Cc1nn(CC(O)Cn2cnc3c2c(=O)n(C)c(=O)n3C)c(C)c1Br (stereo unspecified) | -1.6%
CCOc1cccc(-c2nc(C(N)=O)c3[nH]c(=O)n(-c4cccc(Cl)c4)c3n2)c1O | -27.5%
COc1ccc(OCCNc2cc(Cl)ccc2[N+](=O)[O-])cc1 | 4.1%
COc1cccc(OCCNc2cc(N3CCCCC3)ccc2[N+](=O)[O-])c1 | -2.3%
CCC(=O)NCCc1nc2cc(NC(=O)c3ccccc3OC)ccc2n1C | -60.5%
CCOC(=O)c1c(C)n(CC(COC(C)=O)OC(C)=O)c2ccc(OC(C)=O)cc12 (stereo unspecified) | -45.7%
CCCCN(CCCC)S(=O)(=O)c1ccc(C(=O)Nc2nnc(CSC)o2)cc1 | -15.3%
c1ccc([C@H]2CC3C[C@@H](c4ccccc4)N2O3)cc1 | -8.8%
O=C(NC1CCCCCC1)c1nc2ncccn2n1 | 2.9%
